Measurements as given in the supplement of paper PMC11732987, “Enantioselective OTUD7B fragment discovery through chemoproteomics screening and high-throughput optimisation” (Communications Chemistry, 2025).

Tests used:
Experiment in all cases: log2 ratio of Biotin-Ahx-Ub-VS probe labelling (fragment/DMSO); higher = less target engagement (more negative = stronger competition), active = hit call of the paper (q ≤ 0.05, log2 ratio ≤ -1)
Settings in all cases: compound concentration: 200 uM; treatment time: 3 h
USP34 = USP34 (UniProt Q70CQ2)
Sequence of USP34 (Q70CQ2 whole entry, the tested form may be a part): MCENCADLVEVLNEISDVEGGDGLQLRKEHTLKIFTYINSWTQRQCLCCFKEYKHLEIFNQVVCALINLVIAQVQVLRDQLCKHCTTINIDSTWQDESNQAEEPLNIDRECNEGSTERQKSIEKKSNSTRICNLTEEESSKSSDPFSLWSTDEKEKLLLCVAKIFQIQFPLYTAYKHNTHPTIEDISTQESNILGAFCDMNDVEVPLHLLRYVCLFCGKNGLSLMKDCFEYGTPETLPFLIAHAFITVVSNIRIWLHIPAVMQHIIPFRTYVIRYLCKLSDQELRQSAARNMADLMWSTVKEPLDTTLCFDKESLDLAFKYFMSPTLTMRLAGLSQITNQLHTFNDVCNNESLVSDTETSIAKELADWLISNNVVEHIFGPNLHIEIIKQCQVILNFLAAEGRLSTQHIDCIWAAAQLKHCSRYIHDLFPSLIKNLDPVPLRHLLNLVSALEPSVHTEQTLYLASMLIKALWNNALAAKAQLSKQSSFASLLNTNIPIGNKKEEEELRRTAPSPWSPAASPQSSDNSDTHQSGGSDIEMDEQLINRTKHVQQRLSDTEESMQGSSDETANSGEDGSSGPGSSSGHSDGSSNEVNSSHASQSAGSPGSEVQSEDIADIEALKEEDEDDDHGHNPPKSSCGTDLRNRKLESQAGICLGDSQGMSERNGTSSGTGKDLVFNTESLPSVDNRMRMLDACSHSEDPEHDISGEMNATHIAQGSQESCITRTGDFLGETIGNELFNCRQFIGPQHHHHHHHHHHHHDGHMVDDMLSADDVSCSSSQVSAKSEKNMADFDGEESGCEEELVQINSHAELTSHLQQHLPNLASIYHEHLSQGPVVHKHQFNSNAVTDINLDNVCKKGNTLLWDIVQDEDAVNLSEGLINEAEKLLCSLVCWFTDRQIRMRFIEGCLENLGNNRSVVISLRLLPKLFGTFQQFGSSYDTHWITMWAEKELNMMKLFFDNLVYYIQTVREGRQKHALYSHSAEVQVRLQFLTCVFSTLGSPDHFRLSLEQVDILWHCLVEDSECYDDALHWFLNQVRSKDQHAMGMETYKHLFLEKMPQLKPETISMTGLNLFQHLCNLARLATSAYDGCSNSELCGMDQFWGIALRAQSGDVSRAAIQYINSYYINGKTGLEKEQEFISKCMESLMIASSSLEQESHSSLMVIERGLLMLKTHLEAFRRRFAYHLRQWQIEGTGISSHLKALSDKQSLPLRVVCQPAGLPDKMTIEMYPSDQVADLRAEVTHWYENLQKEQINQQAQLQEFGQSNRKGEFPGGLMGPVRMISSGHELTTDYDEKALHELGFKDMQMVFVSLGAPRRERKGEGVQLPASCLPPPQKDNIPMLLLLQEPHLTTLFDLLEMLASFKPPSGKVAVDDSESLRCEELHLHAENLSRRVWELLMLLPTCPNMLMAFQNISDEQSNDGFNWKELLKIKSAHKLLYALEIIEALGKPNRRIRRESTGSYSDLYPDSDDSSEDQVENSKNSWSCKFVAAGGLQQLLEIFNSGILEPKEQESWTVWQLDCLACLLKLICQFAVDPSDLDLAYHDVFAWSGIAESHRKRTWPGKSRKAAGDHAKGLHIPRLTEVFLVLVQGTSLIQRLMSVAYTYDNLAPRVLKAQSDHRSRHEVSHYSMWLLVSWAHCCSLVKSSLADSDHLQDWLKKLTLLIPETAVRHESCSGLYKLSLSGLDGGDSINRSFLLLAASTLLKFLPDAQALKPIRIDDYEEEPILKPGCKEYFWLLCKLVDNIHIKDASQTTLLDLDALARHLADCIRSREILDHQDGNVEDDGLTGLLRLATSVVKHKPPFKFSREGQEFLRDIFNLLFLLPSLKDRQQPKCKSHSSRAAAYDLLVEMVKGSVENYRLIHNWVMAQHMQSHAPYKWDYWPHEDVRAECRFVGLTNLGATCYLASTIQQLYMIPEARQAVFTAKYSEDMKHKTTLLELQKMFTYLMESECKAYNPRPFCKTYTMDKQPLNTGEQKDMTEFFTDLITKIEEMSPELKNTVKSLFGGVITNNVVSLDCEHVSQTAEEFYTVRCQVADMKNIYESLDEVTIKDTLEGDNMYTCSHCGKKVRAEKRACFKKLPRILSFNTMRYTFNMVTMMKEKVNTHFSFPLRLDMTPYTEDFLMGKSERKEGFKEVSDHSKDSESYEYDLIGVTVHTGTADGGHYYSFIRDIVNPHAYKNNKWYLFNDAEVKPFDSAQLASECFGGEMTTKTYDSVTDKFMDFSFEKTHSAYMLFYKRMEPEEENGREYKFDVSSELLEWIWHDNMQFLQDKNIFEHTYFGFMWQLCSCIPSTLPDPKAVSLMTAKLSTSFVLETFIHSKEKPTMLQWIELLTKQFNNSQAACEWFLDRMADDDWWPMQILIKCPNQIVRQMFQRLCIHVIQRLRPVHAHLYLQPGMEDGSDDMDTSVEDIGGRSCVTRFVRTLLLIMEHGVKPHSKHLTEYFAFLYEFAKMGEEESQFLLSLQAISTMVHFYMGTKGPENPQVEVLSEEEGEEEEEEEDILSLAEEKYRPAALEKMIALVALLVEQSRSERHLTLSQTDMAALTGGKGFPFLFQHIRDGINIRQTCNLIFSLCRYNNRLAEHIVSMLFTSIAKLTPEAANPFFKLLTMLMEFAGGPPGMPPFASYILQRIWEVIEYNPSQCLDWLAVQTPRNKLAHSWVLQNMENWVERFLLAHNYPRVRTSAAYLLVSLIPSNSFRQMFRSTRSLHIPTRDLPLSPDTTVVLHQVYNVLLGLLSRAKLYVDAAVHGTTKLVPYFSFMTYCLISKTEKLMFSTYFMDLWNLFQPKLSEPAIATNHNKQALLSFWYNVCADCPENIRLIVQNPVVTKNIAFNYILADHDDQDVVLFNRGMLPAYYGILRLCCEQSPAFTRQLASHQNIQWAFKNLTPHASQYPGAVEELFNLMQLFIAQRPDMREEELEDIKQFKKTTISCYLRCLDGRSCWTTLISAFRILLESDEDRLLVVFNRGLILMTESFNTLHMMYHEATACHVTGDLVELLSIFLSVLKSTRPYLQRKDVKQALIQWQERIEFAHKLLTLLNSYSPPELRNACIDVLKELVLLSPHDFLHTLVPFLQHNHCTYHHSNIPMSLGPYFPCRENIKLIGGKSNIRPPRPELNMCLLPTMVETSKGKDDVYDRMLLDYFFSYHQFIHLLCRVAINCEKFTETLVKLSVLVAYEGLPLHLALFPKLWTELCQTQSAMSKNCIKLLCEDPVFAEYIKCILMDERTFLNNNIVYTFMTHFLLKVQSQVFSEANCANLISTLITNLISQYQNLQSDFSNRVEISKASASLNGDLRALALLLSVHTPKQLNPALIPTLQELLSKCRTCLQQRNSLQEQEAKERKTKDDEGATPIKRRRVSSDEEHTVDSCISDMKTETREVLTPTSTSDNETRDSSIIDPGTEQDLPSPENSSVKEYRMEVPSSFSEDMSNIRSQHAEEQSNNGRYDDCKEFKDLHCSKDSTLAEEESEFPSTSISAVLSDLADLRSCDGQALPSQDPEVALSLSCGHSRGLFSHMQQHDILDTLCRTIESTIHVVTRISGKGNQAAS
In short: (§1)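 Labelled DUBs from HEK293T lysate were NeutrAvidin-enriched, digested with LysC and trypsin, and run by diaPASEF LC-MS/MS. Before that, each 495 µg sample in Tris/CHAPS/IGEPAL buffer with protease inhibitors was treated in triplicate with fragment at 200 µM or vehicle for 3 h, then with Biotin-Ahx-Ub-VS at 0.5 µM final for 1 h. Values are average log2 ratios of fragment over vehicle by unpaired t-test, based on global-median-normalised Spectronaut label-free quantities from proteins with ≥2 unique peptides.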

USP36 = molecular target: T1, USP36 (UniProt Q9P275)
T1 sequence (whole entry): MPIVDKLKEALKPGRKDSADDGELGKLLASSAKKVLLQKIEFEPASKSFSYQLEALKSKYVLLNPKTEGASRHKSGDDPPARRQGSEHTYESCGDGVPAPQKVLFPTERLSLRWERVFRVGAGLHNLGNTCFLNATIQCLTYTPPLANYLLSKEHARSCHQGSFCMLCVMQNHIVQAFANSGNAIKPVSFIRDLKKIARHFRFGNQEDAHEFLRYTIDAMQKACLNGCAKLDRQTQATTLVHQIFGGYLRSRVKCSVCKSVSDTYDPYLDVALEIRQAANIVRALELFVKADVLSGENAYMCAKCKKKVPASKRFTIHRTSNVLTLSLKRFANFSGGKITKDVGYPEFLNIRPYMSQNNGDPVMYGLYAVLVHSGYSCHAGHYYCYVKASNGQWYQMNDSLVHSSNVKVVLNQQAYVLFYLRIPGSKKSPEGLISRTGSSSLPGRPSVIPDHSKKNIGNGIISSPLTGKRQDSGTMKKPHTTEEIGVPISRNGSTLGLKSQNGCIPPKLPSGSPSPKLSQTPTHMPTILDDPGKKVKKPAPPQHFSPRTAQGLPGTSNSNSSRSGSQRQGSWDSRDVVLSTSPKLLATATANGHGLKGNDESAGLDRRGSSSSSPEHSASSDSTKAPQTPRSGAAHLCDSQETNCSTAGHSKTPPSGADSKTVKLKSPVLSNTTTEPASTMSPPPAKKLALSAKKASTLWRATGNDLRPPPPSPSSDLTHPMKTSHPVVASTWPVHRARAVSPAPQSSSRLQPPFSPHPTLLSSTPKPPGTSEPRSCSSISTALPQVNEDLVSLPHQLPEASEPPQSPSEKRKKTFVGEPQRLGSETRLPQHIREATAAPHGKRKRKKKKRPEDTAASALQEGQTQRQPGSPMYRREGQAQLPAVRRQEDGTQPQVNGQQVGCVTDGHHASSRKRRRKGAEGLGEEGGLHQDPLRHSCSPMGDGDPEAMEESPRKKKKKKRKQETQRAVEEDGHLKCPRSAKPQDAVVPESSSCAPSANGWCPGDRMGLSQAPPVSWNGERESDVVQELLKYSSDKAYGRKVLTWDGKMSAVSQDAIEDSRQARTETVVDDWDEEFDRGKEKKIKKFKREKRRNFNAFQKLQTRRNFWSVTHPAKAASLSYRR
In short: as §1

USP38 = molecular target: T2, USP38 (UniProt Q8NB14)
T2 sequence (whole entry): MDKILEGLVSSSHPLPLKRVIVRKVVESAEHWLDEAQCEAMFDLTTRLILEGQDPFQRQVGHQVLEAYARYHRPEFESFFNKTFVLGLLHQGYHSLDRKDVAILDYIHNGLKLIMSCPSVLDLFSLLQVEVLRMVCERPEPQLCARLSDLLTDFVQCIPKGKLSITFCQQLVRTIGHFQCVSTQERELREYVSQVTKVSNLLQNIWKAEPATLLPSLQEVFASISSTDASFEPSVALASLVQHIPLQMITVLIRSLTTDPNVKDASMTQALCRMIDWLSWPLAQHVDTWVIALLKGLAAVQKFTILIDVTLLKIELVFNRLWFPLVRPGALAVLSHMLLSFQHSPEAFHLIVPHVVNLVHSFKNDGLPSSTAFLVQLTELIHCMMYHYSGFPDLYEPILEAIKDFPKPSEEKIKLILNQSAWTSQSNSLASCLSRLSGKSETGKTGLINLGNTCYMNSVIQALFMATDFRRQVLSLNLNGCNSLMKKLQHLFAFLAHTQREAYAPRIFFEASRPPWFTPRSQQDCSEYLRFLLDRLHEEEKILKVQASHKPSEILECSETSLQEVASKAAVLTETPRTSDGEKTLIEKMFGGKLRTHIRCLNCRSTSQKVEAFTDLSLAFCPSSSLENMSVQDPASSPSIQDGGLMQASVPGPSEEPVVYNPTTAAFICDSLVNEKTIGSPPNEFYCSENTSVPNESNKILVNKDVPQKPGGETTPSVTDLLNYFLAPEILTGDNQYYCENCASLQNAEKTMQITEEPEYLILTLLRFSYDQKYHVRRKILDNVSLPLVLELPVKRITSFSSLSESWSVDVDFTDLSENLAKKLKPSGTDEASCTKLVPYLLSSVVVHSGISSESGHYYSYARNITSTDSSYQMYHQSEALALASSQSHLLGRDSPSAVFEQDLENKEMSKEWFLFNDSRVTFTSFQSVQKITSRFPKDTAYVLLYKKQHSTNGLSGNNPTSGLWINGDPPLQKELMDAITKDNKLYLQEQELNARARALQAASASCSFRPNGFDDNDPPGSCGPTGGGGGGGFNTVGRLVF
In short: as §1

USP39 = molecular target: T3, USP39 (UniProt Q53GS9)
T3 sequence (whole entry): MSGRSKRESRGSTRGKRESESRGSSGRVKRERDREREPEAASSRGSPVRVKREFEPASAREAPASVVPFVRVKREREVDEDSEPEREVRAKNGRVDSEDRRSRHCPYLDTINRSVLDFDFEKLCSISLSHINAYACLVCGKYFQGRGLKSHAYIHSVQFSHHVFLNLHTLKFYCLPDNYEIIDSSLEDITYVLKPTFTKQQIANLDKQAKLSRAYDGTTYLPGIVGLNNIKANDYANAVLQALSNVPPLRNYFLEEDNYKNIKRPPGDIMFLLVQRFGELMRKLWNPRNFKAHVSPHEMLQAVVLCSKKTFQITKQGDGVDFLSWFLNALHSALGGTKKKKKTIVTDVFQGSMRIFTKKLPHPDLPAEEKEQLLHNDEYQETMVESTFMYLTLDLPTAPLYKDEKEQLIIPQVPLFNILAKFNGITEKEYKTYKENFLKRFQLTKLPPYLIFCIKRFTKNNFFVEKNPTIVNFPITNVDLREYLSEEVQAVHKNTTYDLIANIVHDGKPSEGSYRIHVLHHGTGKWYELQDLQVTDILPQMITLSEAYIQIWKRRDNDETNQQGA
In short: as §1

USP4 = molecular target: T4, USP4 (UniProt Q13107)
T4 sequence (whole entry): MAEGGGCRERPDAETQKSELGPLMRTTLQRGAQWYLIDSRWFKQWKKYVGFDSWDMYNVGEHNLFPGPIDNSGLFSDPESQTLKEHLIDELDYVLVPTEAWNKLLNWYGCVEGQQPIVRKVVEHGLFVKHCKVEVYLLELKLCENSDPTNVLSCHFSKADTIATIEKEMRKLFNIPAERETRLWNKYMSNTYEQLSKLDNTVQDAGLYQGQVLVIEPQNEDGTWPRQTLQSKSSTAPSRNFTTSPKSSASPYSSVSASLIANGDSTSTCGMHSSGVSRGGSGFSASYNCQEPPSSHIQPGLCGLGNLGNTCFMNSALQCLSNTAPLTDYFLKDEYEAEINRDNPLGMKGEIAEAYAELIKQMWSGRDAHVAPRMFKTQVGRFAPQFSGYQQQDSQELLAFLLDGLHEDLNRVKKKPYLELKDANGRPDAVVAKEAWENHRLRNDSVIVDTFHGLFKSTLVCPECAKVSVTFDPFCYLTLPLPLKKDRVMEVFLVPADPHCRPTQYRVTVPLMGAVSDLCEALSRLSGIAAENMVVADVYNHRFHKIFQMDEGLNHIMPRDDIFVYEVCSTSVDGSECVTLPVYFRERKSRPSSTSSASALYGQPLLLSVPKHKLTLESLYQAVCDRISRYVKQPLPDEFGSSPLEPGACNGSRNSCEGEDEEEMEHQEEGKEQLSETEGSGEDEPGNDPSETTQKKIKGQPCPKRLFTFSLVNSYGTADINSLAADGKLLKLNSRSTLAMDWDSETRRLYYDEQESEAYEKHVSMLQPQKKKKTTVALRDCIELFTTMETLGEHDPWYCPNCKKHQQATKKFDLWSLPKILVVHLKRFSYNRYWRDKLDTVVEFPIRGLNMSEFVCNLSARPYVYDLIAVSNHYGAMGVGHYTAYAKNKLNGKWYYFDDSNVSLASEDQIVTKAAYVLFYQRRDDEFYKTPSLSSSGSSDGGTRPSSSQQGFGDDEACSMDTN
In short: as §1

Measured: log2 ratio of Biotin-Ahx-Ub-VS probe labelling

O=C(CCl)NC1CCOc2ccccc21 (stereo not given)
inactive: USP34 -0.539 | USP36 -0.388 | USP38 -0.738 | USP39 -0.0973 | USP4 -0.674
